# ABHD5-PLIN5 inh: ABHD5-PLIN5 protein interaction inhibition; Q00G26+Q8WTS1; Split G. princeps luciferase complementation, luminescence, 4 h; inhibition, % at 4 µM; 360,000 compounds, 0.78% hits;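 active = inhibition above the mean inhibition across every tested compound plus 3 SD, cut at about 22% in these data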;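 note: 0% = DMSO only wells and the 100% control is not disclosed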
# UHRF1 binding: human UHRF1 methylated DNA binding inhibitors | 370,000 compounds, 0.75% hits | inhibition, % at 4.4 µM | AID 687016 | UHRF1 binding to methylated oligo, TR-FRET | Q96T88;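 note: UHRF1 SRA domain binding a hemimethylated CpG hairpin DNA probe; 0% = median of test compound wells and 100% = reference inhibitor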
# Target sequence (Q96T88 whole entry, looked up, the tested form may be a part): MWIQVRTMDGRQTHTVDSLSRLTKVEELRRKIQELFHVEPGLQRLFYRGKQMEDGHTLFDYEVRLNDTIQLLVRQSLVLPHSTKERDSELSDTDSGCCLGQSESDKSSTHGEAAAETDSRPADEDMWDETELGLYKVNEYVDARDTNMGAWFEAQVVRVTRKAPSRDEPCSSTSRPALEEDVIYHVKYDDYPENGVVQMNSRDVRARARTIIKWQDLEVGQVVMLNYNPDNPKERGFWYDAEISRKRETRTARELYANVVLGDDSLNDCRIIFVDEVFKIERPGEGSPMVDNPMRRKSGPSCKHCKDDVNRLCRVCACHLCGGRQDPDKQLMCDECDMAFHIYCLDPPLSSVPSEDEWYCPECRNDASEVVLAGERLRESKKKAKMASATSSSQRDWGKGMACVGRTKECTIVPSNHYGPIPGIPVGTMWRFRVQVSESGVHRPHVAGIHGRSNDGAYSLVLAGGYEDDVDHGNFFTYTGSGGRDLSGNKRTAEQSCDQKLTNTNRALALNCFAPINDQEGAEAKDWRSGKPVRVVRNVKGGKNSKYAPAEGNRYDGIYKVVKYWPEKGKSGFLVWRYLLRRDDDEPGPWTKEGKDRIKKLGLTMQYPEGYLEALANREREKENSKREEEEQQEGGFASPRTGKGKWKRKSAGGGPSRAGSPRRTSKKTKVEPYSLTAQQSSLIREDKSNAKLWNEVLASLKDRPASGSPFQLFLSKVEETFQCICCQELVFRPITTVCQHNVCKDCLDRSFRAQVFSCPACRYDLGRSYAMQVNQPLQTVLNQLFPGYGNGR
# PRMT1 inh: inhibitors of human PRMT1 | Q99873 | recombinant PRMT1, activity-based probe fluorescence polarization | inhibition, % at 2.79 µM | 370,000 compounds, 1.3% hits | AID 652257;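 active = inhibition above about 21% made by adding two undisclosed values, limit read from the data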
# LEDGF integ inh: blocks HIV-1 LEDGF/p75-dependent DNA integration; TR-FRET IN-LEDGF/p75 DNA integration, Eu/Cy5; inhibition, % at 3.7 µM; 370,000 compounds, 0.64% hits;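 active = inhibition above the screen-wide mean plus 3 SD, cut at about 13% in these data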;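 note: signal is the Cy5 over europium emission ratio at 671 and 618 nm; 0% = plate median of compound wells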
# MBD2 DNA inh: inhibitors of human MBD2 binding to methylated oligonucleotide; 370,000 compounds, 0.31% hits; AID 686964; inhibition, % at 4.4 µM; TR-FRET; in the data active = inhibition above about 13%
# rCAG RNA binder: molecules binding r(CAG) RNA repeats; r(CAG) RNA repeat, TO-PRO-1 dye displacement fluorescence; inhibition, % at 3 µM; 370,000 compounds, 1.3% hits; AID 651821;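 active = inhibition above the plate cutoff, the mean of all test compounds on that plate plus 3 SD, cut at about 35% in these data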;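 note: 0% = DMSO alone and 100% = 100 µM mitoxantrone as full dye displacement; higher means more dye released from RNA so lower well fluorescence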
# rCAG binder conf: r(CAG) RNA repeat binding, confirmation. shares compounds with rCAG RNA binder. inhibition, % at 3 µM. TO-PRO-1 dye displacement fluorescence. 4,300 compounds, 70% hits. AID 652065;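 active = inhibition above a per-plate cutoff, the mean inhibition of sample wells plus 3 SD, cut at about 35% in these data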;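 note: loss of TO-PRO-1 fluorescence as compound displaces dye from 1x1 AA loop RNA; 0% = DMSO only wells and 100% = 100 µM mitoxantrone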
# dCAG dye counter: DNA CAG dye complex inhibition counter-screen; shares compounds with rCAG RNA binder; d(CAG) DNA oligo TO-PRO-1 dye displacement, fluorescence; inhibition, % at 3 µM; 4,300 compounds, 94% hits;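 active = inhibition above its plate's cutoff, the mean test-well inhibition plus 3 SD, cut at about 4.8% in these data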;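 note: 0% = DNA dye mix with DMSO and 100% = 100 µM mitoxantrone; hits displace the dye from DNA and so lower well fluorescence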
# PRMT1 confirm: PRMT1 (human) inhibition, FP confirmation; shares compounds with PRMT1 inh; recombinant His-PRMT1, activity-based probe fluorescence polarization; inhibition, % at 2.79 µM; 3,300 compounds, 42% hits; AID 687036;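 active = mean inhibition across replicates above the hit cutoff derived for the earlier primary screen, cut at about 22% in these data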
# UHRF1 DNA bind: UHRF1 methyl-oligo binding inhibition as MBD2 counter-screen; shares compounds with MBD2 DNA inh; UHRF1 binding to methylated oligonucleotide, TR-FRET; inhibition, % at 4.4 µM; 1,000 compounds, 25% hits; AID 720530;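 note: UHRF1 SRA domain binding a labeled hemimethylated CpG hairpin DNA; 0% = vehicle only and 100% = reference inhibitor with vehicle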
# MBD2 DBD conf: MBD2-DBD methyl-DNA binding inhibition, TR-FRET confirmation; shares compounds with MBD2 DNA inh; TR-FRET MBD2-DBD binding to methylated oligonucleotide; inhibition, % at 4.4 µM; 1,000 compounds, 26% hits; AID 720531; in the data active = inhibition above about 14%
# IN multimer up: activates HIV-1 integrase multimerization in LEDGF counter-screen; shares compounds with LEDGF integ inh; TR-FRET HIV-1 integrase multimerization, biochemical; activation, % at 7.7 µM; 2,000 compounds, 17% hits; AID 1053131; in the data active = activation above about 8.9%
# TRFRET interf: optically interferes with TR-FRET readout in LEDGF counter-screen | shares compounds with LEDGF integ inh | TR-FRET optical interference counterscreen, HIV-1 IN multimerization | inhibition, % at 7.7 µM | 2,000 tested, under 10 active;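 active = inhibition above the mean over all tested compounds plus 3 SD, which no compound reached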;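 note: 0% = integrase with antibodies and DMSO and 100% = antibodies without integrase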
# LEDGF integ conf: LEDGF/p75-dependent HIV-1 integration inhibition, confirmation | TR-FRET LEDGF/p75-dependent HIV-1 integration, biochemical | AID 1053136 | shares compounds with LEDGF integ inh | 2,000 compounds, 36% hits | inhibition, % at 3.7 µM; in the data active = inhibition above about 14%
# * hit, by the source's call; / = no result shown. Rows were chosen to be rich in hits. Some 4.1% of all compounds tested hit in one or more screens of this group. Cut-off read from the data, not from the text of the source, unless noted: active = inhibition above about 21%; inactive = the rest.
SMILES,ABHD5-PLIN5 inh,UHRF1 binding,PRMT1 inh,LEDGF integ inh,MBD2 DNA inh,rCAG RNA binder,PRMT1 confirm,others
O=C1NC(=O)C(=Cc2c(Cl)cccc2Cl)C(=O)N1,14,0,31*,0,4,1,19,
CCN1C(=O)/C(=C/c2ccc3c(c2)CCN3CCCCl)C(=O)NC1=S,-13,-4,11,3,-2,21,/,
CN(C)c1ccc(C=C2C(=O)NC(=O)NC2=O)cc1,-31,-6,7,1,-2,1,/,
CC1COC2N=C(N[N+](=O)[O-])NC2O1 (stereo not given),-3,2,4,-1,4,0,/,
Cc1cc(/C=C2\C(=O)NC(=O)N(Cc3ccccc3)C2=O)c(C)n1-c1ccc(Cl)c(C(=O)O)c1,-24,92*,28*,43*,37*,43*,12,rCAG binder conf=65*;dCAG dye counter=24*;UHRF1 DNA bind=72*;MBD2 DBD conf=29*;IN multimer up=5;TRFRET interf=-25;LEDGF integ conf=44*
COc1cc2c(cc1OC)-c1c(OC)c(OC)cc3c1[C@H](C2)N(C)CC3,-5,41*,0,26*,20*,-3,/,UHRF1 DNA bind=18;MBD2 DBD conf=10;IN multimer up=2;TRFRET interf=-8;LEDGF integ conf=25*
COC(=O)CC1(CC(=O)OC)C(=O)NC(=O)NC1=O,1,0,2,-1,0,-1,/,
COCCOC(=O)c1c(N)n(Cc2ccco2)c2nc3ccccc3nc12,10,-9,30*,4,-9,0,11,
O=C(O)c1cccc(NC(=O)N2C[C@H]3C[C@@H](C2)c2cccc(=O)n2C3)c1,2,-1,-9,3,5,-2,/,
COc1cc2c(ccc3c4cc(OC)c(OC)cc4c[n+](C)c23)cc1O,15,24*,6,1,88*,9,/,UHRF1 DNA bind=56*;MBD2 DBD conf=100*
O=C1CC(N2CCC(n3c(=O)[nH]c4ccccc43)CC2)C(=O)N1c1ccc(F)cc1 (stereo not given),3,5,45*,2,-2,-4,3,
O=C(c1cc([N+](=O)[O-])ccc1N1CCNCC1)N1CCOCC1,0,3,-2,-1,1,1,/,
CCOC(=O)[C@]12Cc3ccccc3[C@H]1N(C(C)C)C(=O)c1ccccc12,5,4,-3,6,1,2,/,
Cc1ccc(N2C(=O)NC(=O)/C(=C\C=C\c3ccco3)C2=O)cc1C,15,12,18,29*,5,36*,/,rCAG binder conf=10;dCAG dye counter=6.2*;IN multimer up=1;TRFRET interf=-4;LEDGF integ conf=34*
Cc1ccc(OCCn2cccc2/C=C2/C(=O)NC(=O)N(Cc3ccco3)C2=O)cc1,2,64*,32*,58*,12,36*,12,rCAG binder conf=14;dCAG dye counter=8.7*;IN multimer up=-2;TRFRET interf=11;LEDGF integ conf=37*
Cc1ccc2cc(C=C(C#N)C#N)c(Cl)nc2c1,16,-16,52*,0,-17,-3,22*,
Cc1cc(N2CCNC[C@H]2C)ccc1N1CC[C@H](O)C1,/,-4,41*,7,-4,4,-2,
C/C(=N\Nc1ccccc1)c1c(O)[nH]c(=O)[nH]c1=O,1,0,3,-3,-2,1,/,
COc1ccn(C)c(=O)c1C#N,3,3,3,0,4,0,/,
CSc1ncc(/C=C2/C(=O)NC(=O)N(C3CCCCC3)C2=O)cn1,-24,-7,26*,4,-6,16,19,
NC(=O)c1ccc(N=Cc2c(O)n(Cc3ccco3)c(=O)[nH]c2=O)cc1,11,60*,13,57*,23*,22,/,UHRF1 DNA bind=18;MBD2 DBD conf=22*;IN multimer up=12*;TRFRET interf=-60;LEDGF integ conf=50*
NC(=O)CSP(=O)(c1ccccc1)c1ccccc1,-42,-3,38*,-2,4,0,65*,
Oc1ccc(CC2CC3CCN2CC3)cc1O (stereo not given),-2,3,-1,-7,0,2,/,
N#Cc1c(/N=C/c2c(O)n(Cc3ccco3)c(=O)[nH]c2=O)sc2c1CCCC2,-2,46*,26*,34*,5,26,6,IN multimer up=2;TRFRET interf=-11;LEDGF integ conf=10
C1CN(P2(N3CC3)=NP(N3CC3)(N3CC3)=NP(N3CC3)(N3CC3)=N2)CCO1 (stereo not given),-1,-1,-2,-2,1,2,/,
SMILES,ABHD5-PLIN5 inh,UHRF1 binding,PRMT1 inh,LEDGF integ inh,MBD2 DNA inh,rCAG RNA binder,PRMT1 confirm,others
C#C[C@]1(O)CC[C@H]2[C@@H]3CCC4=Cc5nc6nc7ccccc7n6cc5C[C@]4(C)[C@H]3CC[C@@]21C,-6,-6,13,2,-3,7,/,
Cc1ccc(-n2cc(CNC(C)Cc3cnccn3)c(-c3cccc(C)c3)n2)cc1 (stereo not given),6,-1,-5,1,1,-6,/,
CN(C)C1C(=O)C(C(N)=O)=C(O)C2(O)C(=O)C3=C(O)c4c(O)cccc4C(C)(O)C3C(O)C12 (stereo not given),7,71*,49*,53*,31*,73*,/,rCAG binder conf=23;dCAG dye counter=9.1*;UHRF1 DNA bind=9;MBD2 DBD conf=13;IN multimer up=21*;TRFRET interf=-73;LEDGF integ conf=23*
Cc1c(Cl)cccc1N1C(=O)NC(=O)/C(=C\c2cc(C)n(-c3cccc(C(=O)O)c3C)c2C)C1=O,10,-1,7,3,6,10,/,
CCCCNC(=O)c1c(N)n(CCCOC)c2nc3ccccc3nc12,-25,4,4,1,0,4,/,
Fc1ccccc1CN1Cc2ccccc2-n2nncc2C1,-1,-2,0,2,0,0,/,
COc1ccc(-c2n(-c3ccccn3)c3ccccc3[n+]2-c2ccccn2)cc1,-5,31*,7,1,46*,0,/,UHRF1 DNA bind=74*;MBD2 DBD conf=88*
